An excerpt weighted towards active compounds, which were near 10% of everything screened.
NPR1 antag = blocks ANP-stimulated signaling of human Npr1 receptor; HEK293 hNpr1 GloSensor cGMP, ANP-stimulated luminescence; Potency, µM (doses to about 46.3 µM), for inactives: at the highest dose activity change, negative = inhibition, most hits filed as inhibitors; P16066; hit rate 1.6% among 76,000; calls by dose curve; also: % is scaled to controls: 0 for no effect and ±100 for the full control effect; nearly all actives have a fitted effect of over 60% in size
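Compound pre-incubated 30 min at room temperature on GloSensor-loaded HEK293 cells stably carrying hNpr1 and the pGS-40F cGMP biosensor. Stimulation uses hNppA at 0.1 nM final; luminescence is taken at baseline and 20 min post-agonist.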
HEK cytotox = kills HEK 293 cells | HEK 293 viability, ATP luminescence (CellTiter-Glo), 48-72 h | Potency, µM (doses to about 115 µM), without a hit: at the top dose activity change, negative = cytotoxicity, hits mostly inhibitors | hit rate 6.6% among 94,000 | AID 1345083; also: % is scaled to controls: 0 for no effect and ±100 for the full control effect; nearly all actives have a fitted effect of over 60% in size
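Viability of HEK 293 cells, plated at 250 cells/well, was judged by cellular ATP after compound treatment for 48 or 72 hr. Luminescence was imaged 10 min after CellTiter-Glo addition at room temperature.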
GPT2 inhibitor = blocks human glutamate pyruvate transaminase 2; AID 1671188; Recombinant GPT2, coupled pyruvate oxidase/HRP Amplex Red fluorescence; hit rate 0.25% among 100,000; Q8TD30; Potency, µM (series often up to 57.7 µM), without a hit: top-dose activity change, negative = inhibition, usual class: inhibitors; also: % is scaled to controls: 0 for no effect and ±100 for the full control effect; nearly all actives have a fitted effect of over 60% in size
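Fluorescence of coupled pyruvate oxidase/HRP/Amplex Red system (50uM Amplex, 30 min, dark) reports pyruvate formed by GPT2. Enzyme reaction: 10ng/uL GPT2, 2mM L-alanine, 250uM a-KG, 30 min room temperature, pH 7.5; 50uM AOA control.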
3T3 cytotox = NIH 3T3 cell cytotoxicity | NIH 3T3 viability, CellTiter-Glo ATP luminescence, 48-72 h | Potency, µM (doses to about 96.7 µM), inactives show at the highest dose activity change, negative = cytotoxicity, actives largely listed as inhibitors | hit rate 4.3% among 94,000 | AID 1345082; also: % is scaled to controls: 0 for no effect and ±100 for the full control effect; nearly all actives have a fitted effect of over 55% in size
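ATP-dependent luminescence (CellTiter-Glo) served as the viability signal for NIH 3T3 cells treated with compound for 48 or 72 hr at 37 °C.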
Luciferase inh = blocks purified firefly luciferase enzyme activity | P08659 | AID 1347043 | hit rate 2.5% among 76,000 | purified P. pyralis luciferase, luminescence, biochemical | Potency, µM (titrated, usually from 115 µM), actives largely listed as inhibitors; also: % is scaled to controls: 0 for no effect and ±100 for the full control effect; nearly all actives have a fitted effect of over 65% in size
Target sequence (P08659 whole entry, looked up): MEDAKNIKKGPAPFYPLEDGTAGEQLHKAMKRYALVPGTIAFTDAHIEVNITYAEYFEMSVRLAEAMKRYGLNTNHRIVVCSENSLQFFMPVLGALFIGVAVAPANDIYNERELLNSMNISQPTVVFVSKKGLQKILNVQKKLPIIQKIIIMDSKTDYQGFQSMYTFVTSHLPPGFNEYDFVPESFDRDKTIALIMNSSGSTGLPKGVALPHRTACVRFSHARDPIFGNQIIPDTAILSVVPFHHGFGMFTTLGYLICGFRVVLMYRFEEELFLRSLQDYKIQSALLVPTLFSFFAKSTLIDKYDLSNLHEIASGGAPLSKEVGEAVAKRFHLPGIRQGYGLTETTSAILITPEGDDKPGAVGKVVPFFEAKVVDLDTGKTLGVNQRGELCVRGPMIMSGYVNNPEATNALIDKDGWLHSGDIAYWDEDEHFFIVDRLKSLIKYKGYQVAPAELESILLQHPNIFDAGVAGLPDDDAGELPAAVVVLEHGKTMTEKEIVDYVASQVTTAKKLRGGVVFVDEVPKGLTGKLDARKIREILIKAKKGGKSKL
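Luminescence read by CCD imager after adding enzyme (10nM final) to wells holding compound, titrated in qHTS. Substrates 10uM each D-luciferin and ATP; buffer 50mM Tris acetate pH 7.5, 10mM Mg acetate, Tween-20, BSA.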
NPR1 antag cnf = hNpr1 antagonism, confirmation assay; shares compounds with NPR1 antag; HEK293 hNpr1 cGMP GloSensor luminescence, ANP-stimulated; Potency, µM (top dose mostly 57.6 µM), for inactives: top-dose activity change, negative = inhibition, most hits filed as inhibitors; hit rate 76% among 1,400; AID 1347044; calls by dose curve; also: nearly all actives have a fitted effect of over 70% in size
NPR2 antag = selectivity test of Npr1 antagonists against human Npr2; HEK293 hNpr2 GloSensor cGMP luminescence, CNP-stimulated; Potency, µM (series often up to 57.6 µM), without a hit: top-dose activity change, negative = inhibition, actives largely listed as inhibitors; AID 1347046; hit rate 67% among 1,400; shares compounds with NPR1 antag; calls by dose curve; also: nearly all actives have a fitted effect of over 70% in size
FLuc inh counter = inhibits firefly luciferase, false Npr1 antagonist flag | shares compounds with NPR1 antag | purified FLuc enzyme, luminescence, Km substrate | Potency, µM (highest dose often 57.6 µM), without a hit: at the top dose activity change, negative = inhibition, most hits filed as inhibitors | hit rate 0.7% among 1,400 | AID 1347047; also: 0% is about no effect
GloSensor cGMP = reduces cGMP signal in GloSensor control cells | shares compounds with NPR1 antag | HEK293 GloSensor cGMP, SNP-stimulated, luminescence | AID 1347051 | Potency, µM (titrated, usually from 57.6 µM), without a hit: top-dose activity change, negative = inhibition, hits mostly inhibitors | hit rate 69% among 1,400; calls by dose curve; also: % is scaled to controls: 0 for no effect and ±100 for the full control effect; nearly all actives have a fitted effect of over 70% in size
* hit, by the source's call; i = inactive; ? = inconclusive; . = no result shown; [ ] = remark or other dose. Unless noted, calls follow the shape of the dose curve; as a rule, active = well fitted curve in the direction sought with a large enough effect; inconclusive = small, poorly fitted or top-dose-only effect, or another doubt; inactive = no such curve, though single readings can be large; an effect the other way counts as inactive or inconclusive. Potency is read from the fitted curve at half-maximal effect.

SMILES	NPR1 antag	HEK cytotox	GPT2 inhibitor	3T3 cytotox	Luciferase inh	NPR1 antag cnf	NPR2 antag	FLuc inh counter	GloSensor cGMP
CC(C)NC(=O)N1CCN(Cc2ccccc2-c2cccnc2)CC1	.	-15.3%	i	-13.7%	.	.	.	.	.
COCCCNC(=O)C1CCCN(c2ccnc3ccnn23)C1 (centres undefined)	.	-14.0%[172 µM]	?	?	.	.	.	.	.
Cc1ccc(NC(=O)CC2CCCN(c3cnn(CC4CC4)c(=O)c3)C2)cc1 (centres undefined)	3.3%	-29.8%	-10.5%	?	i	.	.	.	.
O=C(Nc1ccc(Cl)cc1)c1nc2c(o1)CCN(Cc1ccccc1)CC2	3.98µM*	?	-23.6%[88.5 µM]	?	i	11.1µM*	9.94µM*	?	7.89µM*
O[C@@H]1CC(CNCc2cccc(Cl)c2)(COc2ccccc2)C[C@@H]1O (some centres undefined)	-28.0%[70.6 µM]	100µM*	-10.1%[88.5 µM]	?	i	?	31.4µM*	-7.1%[86.2 µM]	-26.5%[86.2 µM]
Cc1ccc(NC(=O)c2cc3n(n2)CC(c2ccc4c(c2)OCO4)OC3)cc1Cl (centres undefined)	?	?	2.0%	?	i	?	?	-3.7%	-27.8%
CC(C)c1nncn1C1CCN(S(=O)(=O)c2cccc(Cl)c2)CC1	?	-20.8%	3.1%	-24.2%	i	?	?	0.1%	24.3µM*
Cc1nn2c(c1-c1ccccc1[S+](C)(=O)[O-])N(CCC(C)C)CCC2	11.2µM*	?	2.9%[88.5 µM]	?	i	3.14µM*	8.86µM*	0.1%[86.2 µM]	3.14µM*
O=C(NCCc1ccc(Cl)cc1)c1nc2sccn2c1-c1cccc(C(F)(F)F)c1	.	?	3.1%	?	.	.	.	.	.
CN1C[C@@H](NC(=O)Nc2ccc(Cl)cc2)C[C@H]1c1nc(-c2ccc(F)cc2)no1	31.6µM*	31.6µM*	-4.3%[88.5 µM]	?	i	12.5µM*	19.8µM*	1.4%[86.2 µM]	12.5µM*
OCC1CN(c2ncccn2)CC12CCN(Cc1ccc3cc[nH]c3c1)CC2 (centres undefined)	6.4%	-14.5%	-1.8%	1.9%	i	.	.	.	.
Cc1ccc(Cl)cc1NC(=O)c1cnc(-c2ccccc2)nc1-c1ccncc1	?	-31.1%	i	?	i	?	?	39.1%	-23.8%
O=C(Nc1ccc(Cl)cc1)c1nc2c(o1)CCN(Cc1cc(F)ccc1F)CC2	12.6µM*	?	i	?	i	15.7µM*	12.5µM*	-0.2%[86.2 µM]	9.94µM*
COCCOCc1nc(C2CCN(C(=O)c3[nH]nc4c3CCc3cc(OC)ccc3-4)CC2)no1	-14.6%	?	?	?	i	.	.	.	.
CC(=O)NCCNC(=O)c1ccc(-c2ncc3cnc(-c4cccc(F)c4)cn23)cc1	-1.2%[70.6 µM]	-31.3%[172 µM]	i	?	i	.	.	.	.
N#Cc1ccc(NC(=S)N[C@H]2CO[C@H]3[C@@H]2OC[C@H]3OC(=O)Nc2ccccc2)cc1	22.4µM*	35.5µM*	-8.4%[88.5 µM]	?	i	17.7µM*	22.2µM*	-7.5%[86.2 µM]	17.7µM*
CCOc1ccccc1C(=O)N1CCC2(CC1)NC(=O)N(Cc1ccccc1)C2=O	3.5%	-21.5%	2.7%	-19.9%	i	.	.	.	.
Cc1noc2c(NC3CCN(C)CC3)cc(-c3cccnc3)nc12	-1.5%[70.6 µM]	?	-2.1%[88.5 µM]	?	i	.	.	.	.
CN(C)c1cccc(-c2cnc3[nH]cc(CC(=O)N4CCOCC4)c3c2)c1	31.6µM*	79.4µM*	i	?	i	22.2µM*	28µM*	?	25µM*
O=C(CN1CCCc2nc(-c3ccncc3)ncc2C1=O)N1CCc2ccccc2C1	8.91µM*	35.5µM*	-6.8%	?	i	12.2µM*	15.3µM*	2.4%	15.3µM*
O=C(NCc1ccccc1)C1=NO[C@@H]2CN(Cc3cccc(F)c3F)C[C@H]12	7.2%[70.6 µM]	?	-13.2%[88.5 µM]	-28.2%[138 µM]	i	.	.	.	.
CC1=NOC(C)(C(=O)N2CCCn3cncc3C2)C1 (centres undefined)	-0.9%	i	i	i	i	.	.	.	.
O=C(Nc1ccc(Cl)cc1)c1cc2n(n1)CC(c1ccc3c(c1)OCO3)OC2 (centres undefined)	12.6µM*	?	i	?	i	24.3µM*	21.7µM*	-15.3%	21.7µM*
Cn1nccc1C(=O)N1CCC(n2nccc2NC(=O)CCOc2ccccc2)CC1	0.0%	-14.7%	4.8%	-5.9%	?	.	.	.	.
COc1ccc(-c2noc(CC3CCN(C(=O)c4cc(F)ccc4Cl)CC3)n2)cc1	10µM*	?	i	?	i	12.2µM*	13.7µM*	0.3%	10.9µM*
SMILES	NPR1 antag	HEK cytotox	GPT2 inhibitor	3T3 cytotox	Luciferase inh	NPR1 antag cnf	NPR2 antag	FLuc inh counter	GloSensor cGMP
COc1ccccc1CC(=O)N1CCC(Cc2nc(-c3ccc(F)cc3)no2)CC1	1.26µM*	?	1.4%	?	i	2.43µM*	2.43µM*	3.9%	1.93µM*
C=CCOC(=O)C1=C(C)N=C2SC=C(CC(=O)N3CCCC3)N2C1c1ccccc1Cl (centres undefined)	12.6µM*	?	i	-13.2%	i	24.3µM*	24.3µM*	-2.5%	?
Nc1nc(C2CC(O)C2)cc(N2CCC(Cc3ccc(F)cc3)CC2)n1 (centres undefined)	11.2µM*	?	-1.4%	15.8µM*	i	19.3µM*	19.3µM*	0.9%	12.2µM*
COc1ccc(-c2noc(-c3cccn3CC(=O)Nc3ccc(F)cc3)n2)cc1F	0.0%	4.4%	-8.8%	i	i	.	.	.	.
CC1(C(=O)O)CCCC2(C)C3=CCC4CC3(CCC12)CC4CO (centres undefined)	.	.	i	.	.	.	.	.	.
Cc1cc(C)c(CNC(=O)c2nc(Nc3ccccc3)cc3[nH]ccc23)c(=O)[nH]1	-11.3%[70.6 µM]	?	i	?	i	.	.	.	.
